12-LOX inh: blocks human arachidonate 12S-lipoxygenase | purified 12hLO, xylenol orange hydroperoxide absorbance | Potency, µM (top dose mostly 108 µM), inactives show at the highest dose activity change, negative = inhibition, actives largely listed as inhibitors | AID 1671190 | actives 1.1% (n = 580,000) | P18054; note: potency is the fitted concentration of half-maximal effect
Target sequence (P18054 whole entry, looked up): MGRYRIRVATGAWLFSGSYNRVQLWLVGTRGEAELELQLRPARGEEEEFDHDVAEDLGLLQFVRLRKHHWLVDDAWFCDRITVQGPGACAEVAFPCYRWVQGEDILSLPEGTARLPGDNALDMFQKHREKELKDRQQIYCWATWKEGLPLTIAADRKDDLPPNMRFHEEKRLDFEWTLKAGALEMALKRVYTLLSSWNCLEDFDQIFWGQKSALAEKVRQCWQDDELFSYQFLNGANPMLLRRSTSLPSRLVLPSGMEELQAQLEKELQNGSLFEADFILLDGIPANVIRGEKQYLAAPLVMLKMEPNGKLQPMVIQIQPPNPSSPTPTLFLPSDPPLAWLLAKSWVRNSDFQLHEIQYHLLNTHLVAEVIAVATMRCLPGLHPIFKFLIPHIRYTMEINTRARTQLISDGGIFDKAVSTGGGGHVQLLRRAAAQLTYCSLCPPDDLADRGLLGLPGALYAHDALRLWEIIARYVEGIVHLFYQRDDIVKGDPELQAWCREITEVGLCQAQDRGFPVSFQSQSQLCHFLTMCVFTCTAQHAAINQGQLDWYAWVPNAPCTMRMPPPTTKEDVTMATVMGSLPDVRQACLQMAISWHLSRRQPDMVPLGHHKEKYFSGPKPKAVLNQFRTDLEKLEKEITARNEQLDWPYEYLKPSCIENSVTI
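Hydroperoxide product was detected by ferrous iron/xylenol orange as the 573 to 405 nm absorbance ratio. Arachidonic acid at 40 uM (final) was turned over for 30 min at room temperature by 150 nM human 12hLO, pH 7.0 Hepes buffer, after 15 min compound preincubation.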
HT1080 IDH1KD tx: kills HT-1080 cells with IDH1 knockdown; HT-1080 IDH1 knockdown viability, ATP luminescence, 48 h; Potency, µM (series often up to 46.1 µM), inactives show at the top dose activity, negative = toxicity, most hits filed as cytotoxic; actives 2% (n = 360,000); AID 686971;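 note: potency is the fitted concentration of half-maximal effect; 0% = DMSO wells and -100% = cell-free medium wells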
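Viability of IDH1-knockdown HT-1080 fibrosarcoma cells was assessed by CellTiter-Glo after 48 h at 37 °C with titrated compound; concentration-effect curves were classified by fit quality and response size.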
IL1B secr inh: blocks inflammasome-driven IL-1 beta release | THP-1 LPS/ATP IL-1B secretion, AlphaLISA, 16 h; stronger effect = lower value | activity change, % at 57.5 µM | actives 4.7% (n = 360,000) | AID 743279; in the data active = activity change below about -50%; inconclusive = mostly about -30% to -49%
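Secreted IL-1B measured by AlphaLISA bead assay after 16 h compound exposure of THP-1 cells; compounds (final up to 57.5 uM) added 1 h before LPS (250 ng/mL) and ATP (1.25 mM) stimulation; lower signal means less secretion.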
HT1080NT lethal: kills 2HG-producing HT-1080-NT fibrosarcoma cells; HT-1080-NT fibrosarcoma viability, CellTiter-Glo ATP luminescence, 48 h; Potency, µM (titrated, usually from 46.1 µM), for the others: top-dose activity, negative = less viability, actives largely listed as cytotoxic; actives 1.6% (n = 360,000); AID 686970;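 note: NT is the 2HG producing partner of a matched IDH1 knockdown line; potency is the fitted concentration of half-maximal effect; 0% = DMSO-treated cells and -100% = media-only wells without cells; nearly all actives have a fitted effect of over 55% in size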
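HT-1080-NT; 750 cells/well; 5% FBS RPMI; 48 h compound, 37 degrees C; CellTiter-Glo luminescence; curve fitting and curve-class assignment.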
TDP1 cell noCPT: qHTS for Inhibitors of human tyrosyl-DNA phosphodiesterase 1 (TDP1): qHTS in cells in absence of CPT. AID 686978, 2013. actives 15% (n = 420,000). Potency, µM (top dose mostly 46.2 µM), for inactives: at the top dose activity change, negative = growth inhibition, usual class: inhibitors. DT40 Tdp1-/- hTDP1 cells, no CPT, ATP luminescence, 48 h; note: potency is the fitted concentration of half-maximal effect; nearly all actives have a fitted effect of over 55% in size
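Compound effects on proliferation are scored in DT40 Tdp1-/-;hTDP1 cells in the absence of CPT. ATP levels (CellTiter-Glo luminescence) are recorded after a ≥48 hr, 37 °C incubation.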
DT40 TDP1 CPT: growth inhibition of DT40 Tdp1-/-;hTDP1 cells with camptothecin (screen for TDP1 inhibitors); actives 12% (n = 420,000); Potency, µM (doses to about 46.2 µM), without a hit: at the highest dose activity change, negative = growth inhibition, most hits filed as inhibitors; AID 686979; chicken DT40 Tdp1-/-;hTDP1 cells + 20 nM CPT, ATP luminescence, 48 h; note: potency is the fitted concentration of half-maximal effect; nearly all actives have a fitted effect of over 55% in size
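Cell growth measured by CellTiter-Glo luminescence after a minimum 48 h, 37 C compound exposure with 20 nM CPT in Tdp1-knockout DT40 cells stably expressing hTDP1, seeded 400/well; qHTS titration format.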
Numbers without * were called inactive; [ ] = dose if it differs, or a comment. Only a selection was taken, and hits are over-represented in it overall. Unless noted, calls come from the whole dose curve; as a rule, active = well fitted curve in the direction sought with a large enough effect; inconclusive = small, poorly fitted or top-dose-only effect, or another doubt; inactive = no such curve, though single readings can be large; an effect the other way counts as inactive or inconclusive. Unless noted, % is set by controls: 0 for no effect and ±100 for the full control effect.

`COc1ccc(Cl)cc1NC(=O)N1CCN(c2nnc(C)c3c(C)n(-c4ccccc4)nc23)CC1` gave 12-LOX inh 7.3%.
Screening Cc1ccc(Cl)cc1NC(=O)CC(O)(C(F)(F)F)C(F)(F)F returned 12-LOX inh -9.3%, HT1080 IDH1KD tx inconclusive, IL1B secr inh -82.6*, HT1080NT lethal 20µM*, TDP1 cell noCPT inconclusive and DT40 TDP1 CPT 18.4µM*.
For COc1cccc(-n2nnc(S(=O)(=O)c3ccc(C)cc3)c2N)c1 the results were 12-LOX inh 11.3%, HT1080 IDH1KD tx 0.5%, IL1B secr inh 0.0, HT1080NT lethal -0.1%, TDP1 cell noCPT 23.1µM* and DT40 TDP1 CPT inconclusive.
`Cc1cccc(C2=NN(c3ccccc3)[C@H](CO)[C@H]2c2ccc(Cl)cc2)c1` gave 12-LOX inh inconclusive, HT1080 IDH1KD tx inconclusive, IL1B secr inh 24.4, HT1080NT lethal inconclusive, TDP1 cell noCPT inconclusive and DT40 TDP1 CPT inconclusive.
COc1ccc(Cn2nc(C)n(N(C)c3ncc(C(F)(F)F)cc3Cl)c2=O)cc1 was read as 12-LOX inh inconclusive, HT1080 IDH1KD tx -13.6%, IL1B secr inh 4.5, HT1080NT lethal -0.2%, TDP1 cell noCPT 9.2µM* and DT40 TDP1 CPT 16.4µM*.
CC(=O)Nc1ccc(NC(=O)C2Cc3c(-c4cccc(C(C)=O)c4)ccnc3O2)cc1 (configuration not stated) was read as 12-LOX inh -3.5%, HT1080 IDH1KD tx -0.7%, IL1B secr inh 30.4, HT1080NT lethal -1.1%, TDP1 cell noCPT -19.4% and DT40 TDP1 CPT 2.5%.
COCC(=O)NC1CCC12CCN(Cc1ccccn1)CC2 (configuration not stated) was read as 12-LOX inh 108.6%.
For Cn1nc(-c2ccccc2F)c2cc(C(=O)NCCc3ccc(Cl)cc3)sc21 the results were 12-LOX inh 2.2%, TDP1 cell noCPT 16.4µM* and DT40 TDP1 CPT inconclusive.
CNC(=O)c1noc([C@@H]2CC(F)(F)CN2Cc2cnn(C(C)C)c2)n1 was read as 12-LOX inh 44.4%.
Cc1ccc(/C=C/c2nc3ccccc3n2S(=O)(=O)c2ccc(Br)cc2)cc1 was read as 12-LOX inh -29.5%, TDP1 cell noCPT 20.6µM* and DT40 TDP1 CPT inconclusive.
`CCCCCCCCCCCCCc1ccccc1` gave 12-LOX inh 28.4%[176 µM].
COc1ccc(CCN2CCC(Nc3nc4ccccc4n3Cc3ccc(F)cc3)CC2)cc1 was read as 12-LOX inh inconclusive, HT1080 IDH1KD tx 8.2µM*, IL1B secr inh -67.1*, HT1080NT lethal 14.6µM*, TDP1 cell noCPT 7.31µM* and DT40 TDP1 CPT 14.6µM*.
O=C(COC(=O)c1ccccc1Cl)NCCC1=CCCCC1 was read as 12-LOX inh -1.8%, HT1080 IDH1KD tx 6.9%, IL1B secr inh 0.8, HT1080NT lethal 6.0%, TDP1 cell noCPT inconclusive and DT40 TDP1 CPT -5.1%.
For Cc1ccc(C(NC(=O)COc2ccccc2C(N)=O)c2cccs2)cc1 (configuration not stated) the results were 12-LOX inh -0.3%.
`CCC1CCc2c(sc(NC(=O)CCC(=O)O)c2C(=O)Nc2ccccc2C)C1` (configuration not stated) gave 12-LOX inh 3.6%.
`Cc1ccc(C2CCN(C(=O)c3cnn(-c4cccc(Cl)c4)c3C3CCN(C(=O)OC(C)(C)C)CC3)C2)cc1` (configuration not stated) gave 12-LOX inh -20.7%, TDP1 cell noCPT 7.31µM* and DT40 TDP1 CPT 13µM*.
CCc1ccc(S(=O)(=O)c2nnn(-c3ccc(F)cc3)c2N)cc1 was read as 12-LOX inh -8.7%, TDP1 cell noCPT 16.4µM* and DT40 TDP1 CPT 23.1µM*.
Cc1ccc(Nc2nc(COC(=O)c3ccc4c(c3)C(=O)N(C)C4=O)cs2)cc1 was read as 12-LOX inh 43.7%.
`COC(=O)c1c(NC(=O)CCCOc2ccc(C)cc2)sc2c1C(C(=O)OC)CC2` (configuration not stated) gave 12-LOX inh -42.8%, TDP1 cell noCPT 13µM* and DT40 TDP1 CPT 14.6µM*.
CNC(=O)c1cc(C)c(-c2ccccc2)s1 was read as 12-LOX inh -3.5%, HT1080 IDH1KD tx 0.0%, IL1B secr inh 9.7, HT1080NT lethal 1.9%, TDP1 cell noCPT 20.6µM* and DT40 TDP1 CPT inconclusive.
`Cc1noc(CSc2nnc(Nc3ccc(C(C)C)cc3)s2)n1` gave 12-LOX inh 8.9%.
Cc1ccn2c(-c3n[nH]c(=S)n3C)c(C)nc2c1 was read as 12-LOX inh 44.7µM*, HT1080 IDH1KD tx 7.4%, IL1B secr inh 18.4, HT1080NT lethal 3.5%, TDP1 cell noCPT 4.1% and DT40 TDP1 CPT 4.2%.
For CCC(C)NC(=O)Nc1c(NC)c2ccccc2oc1=O (configuration not stated) the results were 12-LOX inh -0.1%.
`Cc1cccc(NC(=O)C2c3ccccc3C(=O)N(CC(C)C)C23CCCC3)n1` (configuration not stated) gave 12-LOX inh 28.7%.
